Structures are written as SMILES. A number with no mark means an inactive call. For some of these results: Entries with a potency or affinity are not part of this list. Activity calls are given as the source filed them. Unless noted, no rule for the calls is given here.

Assay [1] in a line: antimalarial activity against Dd2 strain (AID 2302;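 active = growth inhibition above 50% at the single 2 µM test dose, taken to imply half-maximal potency below 2 µM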;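 also: 0% = DMSO untreated growth and 100% = chloroquine plus artemisinin killed control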). The following applies: P. falciparum Dd2 in RBCs, LDH growth readout, 72 h; at 2 µM; hits give high values.
A short description of assay [2]: HepG2 cytotoxicity, primary screen, cytotoxicity control for P. falciparum antimalarial project, cell-based, ATP luminescence (AID 2303;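 active = inhibition above 50%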;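 also: 0% = DMSO wells and 100% = digitonin-killed cells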). The following applies: HepG2 viability, 24-48 h, at 10 µM, hits give high values.
For assay [3], the target named is L-lactate dehydrogenase (Plasmodium falciparum (isolate CDC / Honduras)) (UniProt Q27743). Kind of assay: PfLDH activity inhibition – cell lysate, 3D7 strain, counter-screen for P. falciparum growth inhibition project (AID 2304).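 Also: 0% = vehicle and 100% = reference inhibitor.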 Conditions: P. falciparum 3D7 crude extract, LDH APAD/NBT absorbance; at 2 µM; hits give high values. A general note: Counterscreens check selectivity or assay interference.
L-lactate dehydrogenase (Plasmodium falciparum (isolate CDC / Honduras)), sequence (Q27743 whole entry, looked up): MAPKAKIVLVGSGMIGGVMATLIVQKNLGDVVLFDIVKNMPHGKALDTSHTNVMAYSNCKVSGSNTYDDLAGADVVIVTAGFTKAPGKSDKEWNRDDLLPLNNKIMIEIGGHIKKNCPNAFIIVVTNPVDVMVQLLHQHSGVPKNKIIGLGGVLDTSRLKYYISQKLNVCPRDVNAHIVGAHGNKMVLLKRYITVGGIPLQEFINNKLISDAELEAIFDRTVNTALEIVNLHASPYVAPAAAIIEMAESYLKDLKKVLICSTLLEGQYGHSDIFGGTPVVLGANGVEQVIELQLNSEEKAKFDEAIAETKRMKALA

A short description of assay [4]: inhibition of 3D7 malaria parasite growth – strain 3D7 (AID 2306).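 Also: 0% = DMSO wells and 100% = chloroquine plus artemisinin control wells.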 The following applies: P. falciparum 3D7 erythrocytic growth, LDH absorbance, 72 h; at 2 µM; hits give high values.
Assay [5] concerns the target Calcium-dependent protein kinase 1 (Plasmodium falciparum (isolate 3D7)) (UniProt P62344). In words: PfCDPK1 kinase inhibitors, biochemical, TCAMS library (AID 1159585; cut-off not given, nearly all actives have IC50 up to about 0.98 µM;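 also: inhibitors leave more ATP so luminescence rises with inhibition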). Conditions: recombinant PfCDPK1, Kinase-Glo ATP depletion luminescence.
In assay [6] the target is Plasmodium falciparum protein kinase 6 (PK6, PF3D7_1337100) (UniProt Q8IDW1). In words: PfPK6 kinase inhibitors, biochemical, TCAMS library (AID 1159586). Conditions: recombinant PfPK6, Kinase-Glo ATP depletion luminescence. (In general: Kinase-Glo reads ATP consumption through a luciferase reaction.)
Plasmodium falciparum protein kinase 6 (PK6, PF3D7_1337100), sequence (Q8IDW1 1-305): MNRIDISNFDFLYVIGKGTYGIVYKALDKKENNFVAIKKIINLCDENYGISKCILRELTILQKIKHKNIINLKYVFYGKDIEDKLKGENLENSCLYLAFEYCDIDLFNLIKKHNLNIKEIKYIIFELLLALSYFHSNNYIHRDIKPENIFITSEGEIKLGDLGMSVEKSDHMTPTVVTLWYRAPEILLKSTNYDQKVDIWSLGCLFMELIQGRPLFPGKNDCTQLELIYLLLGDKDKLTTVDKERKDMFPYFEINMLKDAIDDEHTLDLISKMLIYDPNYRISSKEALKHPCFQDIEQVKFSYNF
Assay [7] deals with Protein kinase 7 (PK7), Plasmodium falciparum 3D7 (PF3D7_0213400) (UniProt Q7YTF7). Kind of assay: inhibition of Plasmodium PK7 catalytic activity – biochemical, TCAMS antimalarial set, Kinase-Glo luminescence (AID 1159587). Conditions: recombinant PfPK7, Kinase-Glo ATP depletion luminescence.
Protein kinase 7 (PK7), Plasmodium falciparum 3D7 (PF3D7_0213400), sequence (Q7YTF7 1-343): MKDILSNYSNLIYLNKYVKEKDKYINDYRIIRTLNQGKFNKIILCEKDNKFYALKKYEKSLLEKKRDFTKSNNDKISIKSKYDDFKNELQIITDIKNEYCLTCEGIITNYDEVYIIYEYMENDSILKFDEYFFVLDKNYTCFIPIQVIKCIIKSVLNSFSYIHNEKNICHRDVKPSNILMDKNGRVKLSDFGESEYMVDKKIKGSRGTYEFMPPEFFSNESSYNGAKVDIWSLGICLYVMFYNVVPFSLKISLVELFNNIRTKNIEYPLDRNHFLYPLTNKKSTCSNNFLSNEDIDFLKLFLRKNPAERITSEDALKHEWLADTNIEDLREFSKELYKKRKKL
Assay [8] addresses Calcium-dependent protein kinase 4 (Plasmodium falciparum (isolate 3D7)) (UniProt Q8IBS5). Kind of assay: PfCDPK4 kinase inhibitors, biochemical, TCAMS library (AID 1159588; cut-off not given, nearly all actives have IC50 up to about 0.91 µM). The following applies: recombinant PfCDPK4, Kinase-Glo ATP depletion luminescence.

Calcium-dependent protein kinase 1 (Plasmodium falciparum (isolate 3D7)), sequence (P62344 whole entry, looked up): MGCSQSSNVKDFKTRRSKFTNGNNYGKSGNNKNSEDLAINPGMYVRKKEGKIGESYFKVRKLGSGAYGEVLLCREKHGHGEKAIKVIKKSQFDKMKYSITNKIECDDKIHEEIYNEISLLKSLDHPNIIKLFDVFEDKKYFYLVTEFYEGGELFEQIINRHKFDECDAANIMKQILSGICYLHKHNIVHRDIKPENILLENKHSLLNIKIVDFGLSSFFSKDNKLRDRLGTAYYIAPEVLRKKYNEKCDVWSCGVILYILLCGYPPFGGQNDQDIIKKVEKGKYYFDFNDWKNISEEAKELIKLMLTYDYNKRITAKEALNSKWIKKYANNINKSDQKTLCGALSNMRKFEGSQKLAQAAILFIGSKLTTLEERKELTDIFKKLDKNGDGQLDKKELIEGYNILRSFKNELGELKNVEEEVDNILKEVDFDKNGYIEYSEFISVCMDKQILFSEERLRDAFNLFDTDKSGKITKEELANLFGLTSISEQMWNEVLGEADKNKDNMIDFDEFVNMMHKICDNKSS
Calcium-dependent protein kinase 4 (Plasmodium falciparum (isolate 3D7)), sequence (Q8IBS5 whole entry, looked up): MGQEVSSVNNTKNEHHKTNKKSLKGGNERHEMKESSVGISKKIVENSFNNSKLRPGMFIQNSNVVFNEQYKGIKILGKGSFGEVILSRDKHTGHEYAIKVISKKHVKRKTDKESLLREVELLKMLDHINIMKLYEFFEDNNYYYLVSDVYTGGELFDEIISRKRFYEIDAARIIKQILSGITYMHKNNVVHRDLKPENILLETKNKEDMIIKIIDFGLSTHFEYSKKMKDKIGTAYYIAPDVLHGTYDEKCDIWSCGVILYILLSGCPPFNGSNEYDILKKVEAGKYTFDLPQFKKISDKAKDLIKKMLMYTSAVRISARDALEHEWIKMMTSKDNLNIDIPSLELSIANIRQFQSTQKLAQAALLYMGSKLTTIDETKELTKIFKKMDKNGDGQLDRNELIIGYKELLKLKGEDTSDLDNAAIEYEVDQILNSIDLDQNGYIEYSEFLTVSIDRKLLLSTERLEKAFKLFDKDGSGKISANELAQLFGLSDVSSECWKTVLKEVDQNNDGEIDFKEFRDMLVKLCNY

Usually inhibition stands for the drop in the measured response relative to a control, in per cent. In the case of `Cc1cccc(Cl)c1S(=O)(=O)Nc1cccc(CCN2CCC(N3CCCCC3)CC2)c1`, the growth inhibition in assay [1] was 18%; in assay [4], 91% (active). The inhibition is 34% in assay [2] and 2% in assay [3]. For the same compound, the outcome in assay [5], in assay [6], in assay [7] and in assay [8] was inactive.
Consider `CC(C)CNCc1ccc(-c2cccc(CN(CCN(C)C)C(=O)CCC3CCCC3)c2)cc1`, for which the growth inhibition in assay [1] is 81% (active); in assay [4], 100% (active). For the same compound, the inhibition in assay [2] was 56% (active); in assay [3] it was -11%. The result in assay [5], in assay [6], in assay [7] and in assay [8] was inactive.
As to `CCc1cn2c3c(cc(C(=O)N[C@@H](Cc4cccc(F)c4)[C@H](O)CNC4CCCCC4)cc13)N(C)S(=O)(=O)CC2`, the growth inhibition in assay [1] and in assay [4] was 99% (active) in each case. The results for the inhibition in assay [2] and in assay [3] were 5% and 0%, respectively. In addition, the outcome in assay [5], in assay [6], in assay [7] and in assay [8] was inactive.
Consider `COc1ccc(CC2(c3ccc(F)cc3)N=C(N)N(CCCc3ccc4c(c3)OCO4)C2=O)cc1` (stereo not given), for which the values for the growth inhibition in assay [1] and in assay [4] were 97% (active) and 98% (active), respectively. Further, the inhibition in assay [2] is 60% (active); in assay [3] it was 3%. For the same compound, the result in assay [5], in assay [6], in assay [7] and in assay [8] was inactive.
Turning to `Nc1cccc(C=CC(=O)Nc2ccnc3ccccc23)c1`, the growth inhibition is 60% (active) in assay [1] and 98% (active) in assay [4]. For the same compound, the inhibition is 7% in assay [2] and -1% in assay [3]. The outcome in assay [5], in assay [6], in assay [7] and in assay [8] was inactive.
Consider `CCC(Nc1noc(-c2c(-c3ccccc3)noc2C)n1)c1ccccc1` (stereo not given), for which the growth inhibition in assay [1] is 85% (active); in assay [4], 99% (active). For the same compound, the inhibition was 4% in assay [2] and 1% in assay [3]. In addition, the outcome in assay [5], in assay [6], in assay [7] and in assay [8] was inactive.
Regarding `COc1ccc(C(=O)CCC(=O)N(Cc2ccc(-c3ccc(CNCCc4ccc(S(C)(=O)=O)cc4)cn3)cc2)C2C[C@@H]3CC[C@H]2C3)cc1F` (stereo not given in full), the growth inhibition is 34% in assay [1] and 97% (active) in assay [4]. Further, the inhibition is 5% in assay [2] and 0% in assay [3]. Moreover, the result in assay [5], in assay [6], in assay [7] and in assay [8] was inactive.
`COc1ccc(-c2ccc(NC(=O)c3cccc(C#N)c3)cc2)cc1CN1CCC(O)CC1`: the results for the growth inhibition in assay [1] and in assay [4] were 84% (active) and 101% (active), respectively. The inhibition in assay [2] was 21%; in assay [3], 7%. In addition, the outcome in assay [5], in assay [6], in assay [7] and in assay [8] was inactive.
With `CCCCn1c(Sc2ccc(C#N)c([N+](=O)[O-])c2)nnc1-c1cccc(Cl)c1`, the growth inhibition in assay [1] is 87% (active); in assay [4], 96% (active). For the same compound, the inhibition in assay [2] is 30%; in assay [3] it was 2%. In addition, the result in assay [5], in assay [6], in assay [7] and in assay [8] was inactive.
In the case of `Cc1[nH]c(C)c(-c2ccc(Oc3ccc(Cl)cc3)cc2)c(=O)c1Br`, the growth inhibition was 96% (active) in assay [1] and 97% (active) in assay [4]. Moreover, the inhibition in assay [2] was 12%; in assay [3] it was -4%. Besides, the result in assay [5], in assay [6], in assay [7] and in assay [8] was inactive.
`COc1cc(Nc2nccc(N3CCC(NC(=O)c4cccc(NC(C)=O)c4)C3)n2)cc(OC)c1OC` (stereo not given): the values for the growth inhibition in assay [1] and in assay [4] were 68% (active) and 98% (active), respectively. Also, the inhibition in assay [2] is 9%; in assay [3] it was -6%. The result in assay [5], in assay [6], in assay [7] and in assay [8] was inactive.
With `Cc1ccc(NC(=O)c2cccc(CN3CCCN(Cc4cccc(O)c4)CC3)c2)cc1F`, the values for the growth inhibition in assay [1] and in assay [4] were 45% and 99% (active), respectively. In addition, the inhibition is 20% in assay [2] and -5% in assay [3]. For the same compound, the outcome in assay [5], in assay [6], in assay [7] and in assay [8] was inactive.
`CCCCC(N)COc1cccc2c(-c3ccncc3)c(-c3cccc(NC(=O)Nc4ccccc4)c3)nn12` (stereo not given): the values for the growth inhibition in assay [1] and in assay [4] were 82% (active) and 102% (active), respectively. Also, the inhibition in assay [2] was 13%; in assay [3] it was 0%. The result in assay [5], in assay [6], in assay [7] and in assay [8] was inactive.
In the case of `COc1ccc(-n2nc(C(=O)NCc3ccccc3OC)c3ccccc3c2=O)cc1`, the growth inhibition in assay [1] was 94% (active); in assay [4] it was 102% (active). Also, the inhibition in assay [2] is 2%; in assay [3], 0%. Also, the outcome in assay [5], in assay [6], in assay [7] and in assay [8] was inactive.
As to `COc1ccc2nc3cc(Cl)ccc3c(Nc3ccc(O)c(CN4CC5CCC(CC5)C4)c3)c2c1`, the values for the growth inhibition in assay [1] and in assay [4] were 100% (active) and 102% (active), respectively. Moreover, the inhibition in assay [2] was 17%; in assay [3], 3%. Besides, the result in assay [5], in assay [6], in assay [7] and in assay [8] was inactive.
With `CCOc1ccc(C(=O)Nc2cc(Br)c3c(c2)CNCC3)cc1C#N`, the growth inhibition in assay [1] was 32%; in assay [4], 97% (active). In addition, the figures for the inhibition in assay [2] and in assay [3] were 17% and -6%, respectively. Also, the result in assay [5], in assay [6], in assay [7] and in assay [8] was inactive.
As to `O=C(/C=C/c1ccc(C(F)(F)F)cc1)NCCCCCN1CCCN(C(=O)Nc2ccc(Cl)cc2)CC1`, the results for the growth inhibition in assay [1] and in assay [4] were -1% and 99% (active), respectively. For the same compound, the figures for the inhibition in assay [2] and in assay [3] were 28% and -1%, respectively. For the same compound, the result in assay [5], in assay [6], in assay [7] and in assay [8] was inactive.
In the case of `CCc1ccccc1OCCCON1C(N)=NC(N)=NC1(C)C`, the growth inhibition in assay [1] is 97% (active); in assay [4], 95% (active). Also, the inhibition in assay [2] was 77% (active); in assay [3], -2%. The outcome in assay [5], in assay [6], in assay [7] and in assay [8] was inactive.
Consider `Cc1ccc(F)cc1S(=O)(=O)Nc1cccc(CCN2CCC(N3CCCCC3)CC2)c1`, for which the growth inhibition in assay [1] is 9%; in assay [4], 96% (active). In addition, the inhibition is 15% in assay [2] and 5% in assay [3]. In addition, the outcome in assay [5], in assay [6], in assay [7] and in assay [8] was inactive.
Turning to `Cc1cc(N[C@@H](Cc2ccccc2)C(=O)NCc2cccs2)nc(NCC2CCCCC2)n1`, the growth inhibition in assay [1] was 92% (active); in assay [4] it was 100% (active). The inhibition in assay [2] was -5%; in assay [3], 0%. Moreover, the result in assay [5], in assay [6], in assay [7] and in assay [8] was inactive.
